The supplement of paper PMC3724861
Only a selection was taken, and hits are over-represented in it overall. No count for the full screen is at hand. A number with no mark means an inactive call.

What follows are sequences tested on T1, Caupolican (Caup) homeodomain DNA-binding domain (assay: PBM E-score (8-mer, recovered from the published 9-mer minima) (E-score (dimensionless, -0.5 to 0.5)); Drosophila protein; higher = stronger relative binding preference, active = 0.31 or more).
T1 sequence: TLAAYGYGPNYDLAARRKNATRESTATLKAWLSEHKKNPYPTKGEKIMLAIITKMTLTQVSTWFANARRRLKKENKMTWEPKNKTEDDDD
Summary of the method: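 Caup's homeodomain DNA-binding domain (residues 214-303) was made by in vitro transcription and translation and applied at 100 nM to custom-designed protein binding microarrays. Each value is an enrichment score that gives relative binding preference for a short DNA word, with higher meaning stronger. The 8-mer values were recovered from published 9-mer scores, each of which was the minimum of its two constituent 8-mer scores. A cutoff of 0.31 marks candidate sites.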

| Sequence | PBM E-score |
| --- | --- |
| AACGACTG | 0.0234 |
| GTGGCGAA | -0.0979 |
| ACGTACAG | 0.103 |
| ATTAGTTC | 0.154 |
| ATCAGTCC | -0.143 |
| CTCTTTTC | -0.1 |
| CGGCCCTC | -0.331 |
| ACAGTAAA | 0.124 |
| GATGACAA | 0.308 |
| CTACAACC | 0.281 |
| ACCACATG | 0.212 |
| AAGACTAT | 0.0648 |
| CGTACTAG | 0.107 |
| AATCATGG | 0.0994 |
| AGAACATA | 0.318 (active) |
| CCACATGC | 0.0879 |
| CACTCTTC | 0.0141 |
| CTCTAGGC | -0.16 |
| AATTAACT | 0.117 |
| GTGACAAC | 0.303 |
| ATACAGGA | 0.13 |
| GTCGCTTA | 0.0465 |
| AACAAACA | 0.338 (active) |
| CGACATGA | 0.395 (active) |
| CCGCAGAA | -0.0611 |
| GACATATC | 0.256 |

| Sequence | PBM E-score |
| --- | --- |
| GACACGTA | 0.348 (active) |
| AACAACAG | 0.243 |
| CGCCCATA | -0.126 |
| CTAACACA | 0.276 |
| CCCGTGAA | -0.0554 |
| AGGGCCGC | -0.251 |
| GTGTTCGA | 0.236 |
| GACATACA | 0.389 (active) |
| GAGGGAGA | -0.155 |
| GATATACA | 0.263 |
| TAACAGCA | 0.145 |
| CAGAACAG | 0.0845 |
| ACGGCAGT | -0.0873 |
| TAGACGGA | -0.0225 |
| CCAACAAC | 0.178 |
| CAGTGTAC | 0.207 |
| GTATACAA | 0.318 (active) |
| CCGTAAAA | -0.0169 |
| TTATACAA | 0.28 |
| ACATGGAC | 0.338 (active) |
| ACTCAAGA | -0.0159 |
| GTATACAC | 0.249 |
| CTTCCGGA | -0.173 |
| GCGCCCTA | -0.273 |
| CGCGTGTA | 0.285 |
| AGTGTTAA | 0.165 |

| Sequence | PBM E-score |
| --- | --- |
| CGAGACAA | 0.0948 |
| AACTATTC | 0.0523 |
| GCAGAAGA | -0.113 |
| AACAAGCG | 0.237 |
| CCATGTAA | 0.404 (active) |
| GTTGTGCA | 0.0605 |
| CATGTTGG | 0.285 |
| GTGAAGGA | -0.0495 |
| CCCGATCC | -0.127 |
| TTCTAGAA | -0.0405 |
| AGGTACAC | 0.297 |
| ACACGTCA | 0.325 (active) |
| CACTTGGA | 0.0572 |
| ATGGGAAC | 0.0233 |
| CTGCCGTC | -0.128 |
| GCCCGTAC | -0.0447 |
| AACAAGAG | 0.243 |
| CATGTACA | 0.469 (active) |
| GGTGGTTA | 0.0166 |
| ACGCGCTC | -0.0722 |
| CATAGCCG | -0.0066 |
| GCCACGTA | -0.0264 |
| ACACGGTA | 0.327 (active) |
| GTTGGATA | 0.0774 |
| TAACTACA | 0.348 (active) |
| CTGTTGTA | 0.273 |

| Sequence | PBM E-score |
| --- | --- |
| ACGAGGTG | 0.0761 |
| CAGGCCTC | -0.158 |
| CATATCTC | 0.0782 |
| CCACAGCC | -0.141 |
| AACATGCA | 0.392 (active) |
| ATGTCAAC | 0.324 (active) |
| CCATGCTA | 0.102 |
| ATACATCC | 0.276 |
| GGATATCA | 0.0642 |
| AGGTTATA | 0.0929 |
| ACGGCTTG | -0.133 |
| CGGAGTAG | -0.0319 |
| CAAGCTAG | -0.0491 |
| ACGTGTGA | 0.155 |
| CCGTGTAC | 0.411 (active) |
| CGGGACTC | -0.204 |
| GCACATCA | 0.0977 |
| ATACAACC | 0.258 |
| GAGCTAAC | -0.0389 |
| CCCTAGGG | -0.253 |
| GCATACAC | 0.208 |
| CCCAAGCA | -0.0938 |
| ATTTACAA | 0.361 (active) |
| ACGCTGTG | 0.0319 |
| CCGGGAGC | -0.282 |
| GAGCACAC | 0.00424 |

| Sequence | PBM E-score |
| --- | --- |
| CACAAACA | 0.24 |
| AATGTCAG | 0.197 |
| ATAACAAA | 0.205 |
| ACGTCAAT | -0.00307 |
| GAAGAACA | 0.3 |
| GCATGTGA | 0.176 |
| CAACCGTA | 0.0275 |
| AACAAGAA | 0.321 (active) |
| CTTTTCGC | -0.012 |
| ATAGTACG | 0.0984 |
| CGAATTGC | -0.0371 |
| AAACATTG | 0.183 |
| CATCTGGG | -0.0619 |
| CTGATTAC | 0.231 |
| GTTGTAAA | 0.279 |
| ATGTACGC | 0.29 |
| TACAGAAA | 0.17 |
| GATGCATA | 0.0414 |
| ACAAACCG | 0.0217 |
| CTTGTCAC | 0.322 (active) |
| TGTATACA | ≥ 0.356 (active) |
| TCATATAA | 0.184 |
| CCGGAGAG | -0.159 |
| AAATATGA | 0.164 |
| ACGTAGCT | 0.0358 |
| ATTAGTGA | 0.107 |

| Sequence | PBM E-score |
| --- | --- |
| AAGCCTAC | -0.0275 |
| TTACATAA | 0.339 (active) |
| AAACATTA | 0.233 |
| ACTGCGAA | -0.0547 |
| AACATCTG | 0.22 |
| AAATGTCA | 0.266 |
| ATGTCCAG | 0.2 |
| ACATATCA | ≥ 0.321 (active) |
| AATGTGTG | 0.142 |
| CCTGTCAG | 0.115 |
| AAATACAT | 0.338 (active) |
| CTGTTGTC | 0.256 |
| TCGTACAA | ≥ 0.37 (active) |
| CATGTGCA | 0.119 |
| ATGCAATA | 0.197 |
| CATTTTGA | 0.0478 |
| ACAACACG | 0.387 (active) |
| ATAACAAT | 0.254 |
| GGCATGAA | 0.0161 |
| CAACTCTA | -0.0633 |
| GTGACCTA | 0.0131 |
| ATACGAAG | 0.0288 |
| GACGTGTA | 0.344 (active) |
| AGATGTCA | 0.279 |
| CATTGTAC | 0.323 (active) |
| CACATGCA | 0.166 |

| Sequence | PBM E-score |
| --- | --- |
| AAGTGTAG | 0.17 |
| ACCACCAC | 0.0458 |
| ATGTGTTG | 0.34 (active) |
| ATAGGCGA | -0.0622 |
| AGTCATAA | 0.146 |
| AGATCGCC | -0.108 |
| AGGTAGAA | 0.0148 |
| CACACATA | 0.164 |
| ATGACACC | 0.266 |
| GACATGCC | 0.35 (active) |
| AACATTTA | 0.275 |
| CATGACAC | 0.363 (active) |
| ACTACAAG | ≥ 0.378 (active) |
| AGCATGTG | 0.222 |
| CACTAATA | 0.118 |
| TAATGTAA | 0.315 (active) |
| CTGTACGA | 0.203 |
| CGTTTGCC | -0.0961 |
| CGATTGAA | 0.0347 |
| AGCAGTCG | -0.15 |
| GAATGTAA | 0.223 |
| TATGTCAA | ≥ 0.359 (active) |
| CATGTCAA | 0.422 (active) |
| AGCACTGA | -0.0101 |
| ACAAGGTC | 0.298 |
| ATAACCGC | 0.0257 |

| Sequence | PBM E-score |
| --- | --- |
| TGAGTGCA | -0.0812 |
| CTTATACA | 0.11 |
| TCTGTTAA | 0.173 |
| GTTTAATA | 0.23 |
| CGAACCAC | -0.0921 |
| ATATGGTC | 0.105 |
| TCATACAA | 0.163 |
| CTGTATCC | 0.2 |
| ACTCGCAC | -0.119 |
| CTTACAAC | 0.333 (active) |
| CTTGTACC | 0.389 (active) |
| ATAAACAA | 0.254 |
| CCTGTTAC | 0.254 |
| AATTACCA | 0.184 |
| AGCATATA | 0.119 |
| ACTCCGAG | -0.0336 |
| GACATGGA | 0.345 (active) |
| CATGTAAA | 0.421 (active) |
| CCTGTACC | 0.11 |
| ACAACTCT | 0.147 |
| TATTGTAA | 0.275 |
| AAGCACTG | 0.0317 |
| ATGACATC | 0.333 (active) |
| AACTATCT | 0.0956 |
| CCCCTTCG | -0.25 |
| CAACACAA | 0.241 |

| Sequence | PBM E-score |
| --- | --- |
| ATCTAGTG | 0.0489 |
| ATGTACAT | ≥ 0.469 (active) |
| AATTTTCT | 0.0254 |
| AGATGTAG | 0.244 |
| CACATGCC | 0.0641 |
| GATGTCAA | 0.332 (active) |
| CGTACATC | 0.263 |
| AGAACAAA | 0.191 |
| AAGTTACC | 0.148 |
| CTCCAGTC | -0.121 |
| GATTAACA | 0.292 |
| AGTGCTTG | 0.116 |
| ATCACAAC | 0.212 |
| GCGTTATA | -0.0159 |
| GCCCTAAC | -0.104 |
| GCCATGGC | -0.246 |
| ACCCGTAT | 0.0244 |
| CACGCAAA | 0.0933 |
| CGGTAGGA | -0.0619 |
| GTTGTGTA | 0.298 |
| TGTCAACA | ≥ 0.324 (active) |
